Values joined by “and” are separate entries in the source; they are usually repeats but may differ in a detail not shown here. Equal values may be shown once. Compounds without any hit were thinned out: in the full panel of roughly 83,000, 20% have a hit.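 Each cell line was grown in a 96-well plate and treated with one concentration of compound for 48 hours. Values below 10 were considered active.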 Active and inactive are the calls of the source.

We go through 38 compounds from PubChem BioAssay (NCI).

The subject of the test is HOP-92 NSCLC. Put plainly: NCI-60 one-dose screen, 48 h (100 = growth as untreated, 0 = no growth, -100 = all killed). The note with it: 10 µM unless noted.
Regarding `COc1ccc(NC2=C(I)C(=O)C(C)=C(C)C2=O)cc1`, the growth is 31.4% (inactive).
For the compound `CC(=O)Nc1cccc(-n2c(COc3ccc(Br)cc3)nc3ccccc32)c1`, the growth is 90% (inactive) and 108% (inactive).
For the compound `CCCSc1nnc(-c2sc3nc4ccccc4n3c2C)o1`, the growth was 101% (inactive).
For the compound `COc1cc(/C=N/NC(=O)c2ccc(OCc3nc4ccc(C)cc4[nH]3)cc2)cc(OC)c1OC`, the growth is 96.5% (inactive).
With `COc1cc(CNC(=O)C[C@H](C)CCC=C(C)C)ccc1OCc1cn(-c2ccccc2Cl)nn1` the figure was 79.4% (inactive); with `Cc1ccc(C(=O)Nc2cc(-n3ccnc3)cc(C(F)(F)F)c2)cc1-n1cc(-c2cnc3cccnn23)nn1`, 78.8% (inactive).
In the case of `O=C(Nc1ccc(Cl)c(C(F)(F)F)c1)N1CCN(c2cc(-c3cn(-c4ccccc4)nc3-c3cccc(O)c3)ccn2)CC1`, the growth was -2.61% (active).
To `FC(F)(F)CN1CCN(CCn2c(C(F)(F)F)cc3c(Cl)ncnc32)CC1` belongs 72.2% (inactive).
To `COc1cccc(C(N)=Nc2ccc(OCCCCCCCCn3cncn3)cc2)c1` belongs 73.7% (inactive); to `Nc1nnc(-c2cncc(Br)c2)c(-c2c[nH]c3ccc(Br)cc23)n1`, 83.3% (inactive).
On to `Nc1cc(-c2c[nH]c3ccc(Cl)cc23)nc2cc(-c3c[nH]c4ccccc34)nn12`, for which the growth is -22.8% (active).
As to `CN(C)CCOc1ccc(C(=O)C2[C@H](c3ccc(Cl)cc3)[C@@H](c3ccccc3)NC23C(=O)Nc2ccc(Cl)cc23)cc1` (stereo partly drawn), the growth is -89.9% (active).
For the compound `O=C(NNC(=S)NC(=O)c1ccccc1)c1ccc(OCc2nc3ccc(Cl)cc3[nH]2)cc1`, the growth was -10.8% (active).
For the compound `O=C(c1ccc(Cl)cc1)C1[C@H](c2ccccc2Cl)[C@@H](c2ccccc2)NC12C(=O)Nc1ccc(Br)cc12` (stereo partly drawn), the growth is -84.3% (active).
Regarding `COc1ccc(CCC2NCCc3c(Br)c4c(c(OC)c32)OCO4)cc1` (stereo not drawn), the growth is 15.6% (inactive).
With `O=C(Nc1ccc(Br)cc1)Nc1ccc(-c2ccc3c(c2)NC(=O)/C3=C\c2ccc[nH]2)cc1`, the growth was 92.1% (inactive).
Regarding `O=C(Nc1ccc(S(=O)(=O)N2CCCCC2)cc1)C(Cl)Cl`, the growth was 116% (inactive).
To `O=C(N/N=C/c1ccc(Br)o1)c1[nH]c2ccc(Br)cc2c1-c1ccccc1` belongs -4.09% (active); to `COc1cc(/C=C/C(=O)c2ccc(S(=O)(=O)NCCNc3nc(N(C)C)nc(N4CCOCC4)n3)cc2)cc(OC)c1OC`, 50.1% (inactive); to `CCCCNC(=S)Nc1ccc(OCc2nc3ccc(Cl)cc3[nH]2)cc1`, -0.247% (active).
Consider `COc1ccc(-c2cc(C(=O)N=Nc3c(O)[nH]c4ccc(Cl)cc34)c3ccccc3n2)cc1OC`, for which the growth was 121% (inactive).
`NS(=O)(=O)c1cccc(Nc2nc(SCC(=O)c3ccc(F)cc3)nc3ccccc23)c1`: the growth is 29% (inactive).
In the case of `COc1ccc2[nH]c(O)c(N=Nc3nc(-c4ccccc4)cs3)c2c1`, the growth is -8.09% (active).
For the compound `COc1ccc(OC)c(Cn2cc(C#N)c(N)c2C(=O)c2ccc(Br)cc2)c1`, the growth is 55.7% (inactive).
Consider `CC1=C(C)C(=O)C(N2CCSCC2)=CC1=O`, for which the growth was 89.5% (inactive).
To `N#Cc1c(-c2ccc(F)cc2)nc(SCc2ccc(F)cc2)nc1N1CCNCC1` belongs -64.9% (active); to `COc1ccc2[nH]cc(-c3cc4nc(-c5cn(C)c6ncccc56)cc(N)n4n3)c2c1`, -45.7% (active); to `O=C1Nc2ccccc2/C1=C\c1ccc(OCC(=O)c2ccc(Br)cc2)cc1`, 75.5% (inactive).
With `Nc1nn2c(-c3cc4ccccc4oc3=O)ccnc2c1N=Nc1ccccc1`, the growth is 30.2% (inactive).
Turning to `O=c1c(-c2nc(-c3ccccc3)c(-c3ccccc3)[nH]2)coc2ccc(F)cc12`, the growth was 88.1% (inactive).
Consider `Cc1ccccc1Nc1nnc(-c2c[nH]c3ccccc23)o1`, for which the growth was 29.1% (inactive).
For the compound `O=CNc1cccc(-n2cnc3cc(-c4ccc(O)cc4)ccc32)c1`, the growth is 71.7% (inactive).
Consider `CC1(C)CC(=O)C2=C(C1)OC(N)=C(c1nc3ccccc3[nH]1)C2c1ccc(Cl)cc1` (stereo not drawn), for which the growth was 54.8% (inactive) and 119% (inactive).
With `CN1C(=O)/C(=C\C(=O)c2cc3ccccc3oc2=O)c2ccccc21` the figure was 64.3% (inactive).
In the case of `Cc1cc(N=C(N)c2ccccc2)ccc1OCCCCCCCCn1ccnc1`, the growth is 16.3% (inactive).
With `Cc1ccc(C2CC(c3ccc(NC(=S)Nc4ccccc4)cc3)=NN2c2ccc(S(N)(=O)=O)cc2)cc1` (stereo not drawn), the growth was 7.59% (active).
Regarding `COc1cc(CNC(=O)[C@]23CCC(C)(C)CC2C2=CCC4[C@@]5(C)CCC(OC(C)=O)C(C)(C)C5CC[C@@]4(C)[C@]2(C)CC3)ccc1OCc1cn(-c2ccc(Cl)cc2Cl)nn1` (stereo partly drawn), the growth was 116% (inactive).
For `Nc1ccc(-c2ccc3ncnc(N4CCc5cc(F)c(Cl)cc54)c3c2)cn1`, the growth is 1.25% (active).
